Screens (PubChem)
CYP2C9 activ – activators of human CYP2C9 | recombinant CYP2C9, luciferin-H conversion, luminescence; hits give high values; factor 1 = untreated enzyme, 0 = blocked | activation factor at 5 µM | 96,000 compounds, 1.4% hits | P11712;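 active = activation factor of 2 or more for CYP2C9 at a 5 µM dose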;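 also: 0 = sulfaphenazole-blocked wells and 1 = vehicle-only wells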
Target sequence (P11712 whole entry, looked up): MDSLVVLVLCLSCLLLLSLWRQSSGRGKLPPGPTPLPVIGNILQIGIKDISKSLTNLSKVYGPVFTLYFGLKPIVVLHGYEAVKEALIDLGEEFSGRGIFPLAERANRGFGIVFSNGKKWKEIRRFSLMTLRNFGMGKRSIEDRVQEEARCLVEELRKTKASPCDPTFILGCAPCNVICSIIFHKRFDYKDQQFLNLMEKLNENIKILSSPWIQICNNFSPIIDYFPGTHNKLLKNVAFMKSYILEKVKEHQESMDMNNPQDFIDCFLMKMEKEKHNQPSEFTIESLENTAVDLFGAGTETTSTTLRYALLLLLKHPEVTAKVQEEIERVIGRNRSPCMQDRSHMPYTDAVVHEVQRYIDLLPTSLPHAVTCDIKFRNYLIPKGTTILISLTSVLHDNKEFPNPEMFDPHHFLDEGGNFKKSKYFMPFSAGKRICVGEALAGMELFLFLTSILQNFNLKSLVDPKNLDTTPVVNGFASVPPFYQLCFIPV
CYP2C19 activ – increases human CYP2C19 enzyme activity. recombinant CYP2C19, luciferin-H EGE luminescence; hits give high values; 0 = fully inhibited enzyme, 1 = untreated enzyme. 96,000 tested, under 10 active. activation factor at 5 µM;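 active = activation factor of at least 2 at 5 µM in the primary screen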;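 also: 0 = wells with 2.5 mM tranylcypromine and 1 = vehicle-only wells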
CYP2C19 inh – inhibitors of human CYP2C19; inhibition, % at 5 µM; P33261; 96,000 compounds, 21% hits; CYP2C19 Supersomes, luciferin-H EGE luminescence, 30 min; AID 778;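 active = CYP2C19 inhibition above a set limit at 5 µM in the primary screen, cut at about 50% in these data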;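 also: plate controls were negative control wells for no effect and 2.5 mM tranylcypromine positive control for full effect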
sEH inhibitor – soluble epoxide hydrolase (human) inhibition | recombinant human sEH enzymatic activity assay | inhibition, % at 2 µM | AID 707 | P34913 | 91,000 compounds, 0.34% hits; in the data active = inhibition above about 80%
sEH act – increases human soluble epoxide hydrolase activity; activation, % at 2 µM; 91,000 compounds, 0.04% hits; P34913; purified human sEH enzymatic activity, activator screen; in the data active = activation above about 37%
CYP2C9 inh – human CYP2C9 inhibition; AID 777; 96,000 compounds, 20% hits; inhibition, % at 5 µM; CYP2C9 Supersomes, luciferin-H conversion, luminescence;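 active = blocking of liver enzyme CYP2C9 beyond about 50% at 5 µM, limit read from the data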
The depositor's hits bear a star; . = no result shown. Hits are enriched below; roughly 27% of the tested compounds scored in any of these assays.

SMILES	CYP2C9 activ	CYP2C19 activ	CYP2C19 inh	sEH inhibitor	sEH act	CYP2C9 inh
O=C(NC1CCCCC1)C(c1ccccc1)N(C(=O)Cc1ccsc1)c1ccccc1 (stereo unspecified)	1	1	-4	1	1	1
COc1ccc(NC(=O)c2ccco2)cc1NC(=O)c1ccc(Br)o1	0.6	0.6	41	8	-11	42
COc1ccc(CNC(=O)c2cccc(N(C)C)c2)cc1	1.5	0.6	38	19	-14	-46
O=C1CC(C2CCCO2)C(=O)N1Cc1ccccc1 (stereo unspecified)	1	0.5	47	10	-8	3
CCC(=O)N1CCc2cc(S(=O)(=O)CCC(=O)Nc3ccc(F)c(F)c3)ccc21	0.5	0.7	28	2	-2	52*
O=S(=O)(NCc1ccco1)c1cccc(S(=O)(=O)N2CCCCC2)c1	0.9	0.6	35	.	.	9
COc1ccc2c(c1)[nH]c1c(=O)n(CCc3cnc[nH]3)cnc12	0	0.2	85*	-9	11	96*
Cn1c(=O)[nH]c(=O)c2c1nc(NCCCn1ccnc1)n2CCOc1ccccc1	0	0	99*	6	-7	98*
Clc1ccc(-c2cc(CSc3cccc(Cl)c3)on2)cc1	0.5	0.2	75*	.	.	45
O=c1oc2ccccc2n1CCCCCn1c(=O)oc2ccccc21	1.2	0.2	84*	-4	5	-21
COc1cccc(-n2ccnc2SCC(=O)NCc2ccccc2)c1	0.7	0	96*	4	-3	34
COc1ccc(NS(=O)(=O)c2ccc(Oc3ncccn3)cc2)cc1	0.3	0.2	81*	-10	9	69*
Cc1cc2c(=O)n(CC(=O)N3CCN(c4ccc(F)cc4)CC3)cnc2s1	1	1	-4	-14	11	-2
Cc1sc(NC(=O)CSc2nnc(-c3ccc(F)cc3)o2)c(C#N)c1C	0.3	0.3	70*	-2	3	72*
COc1ccc(-n2c(Cc3cccn3C)nnc2SCC(=O)NCc2ccc(F)cc2)cc1	0.6	0.1	89*	.	.	40
O=C(CN1CCN(Cc2ccccc2Cl)C1=O)NC1CCCCCCC1	1.1	0.3	72*	28	-27	-7
O=C(Nc1ccccc1C(=O)O)c1ccc(Cl)c(S(=O)(=O)N2CCOCC2)c1	0.2	1.1	-10	.	.	75*
CCCc1cc(C(=O)NCc2cccnc2)no1	0.9	0.4	59*	0	0	15
Cn1c(N)c(C(=O)c2cc(-c3ccccc3)nc3ccccc23)c(=O)n(C)c1=O	1.1	0.8	16	-7	5	-6
CCOc1ccccc1C1CC(=O)Nc2cc3c(cc21)OCO3 (stereo unspecified)	0.3	0	98*	3	-4	66*
CCOc1ccc(OCC)c(NC(=O)C2CCN(S(=O)(=O)c3cnc[nH]3)CC2)c1	0.2	0.6	37	3	2	84*
CCc1ccc(S(=O)(=O)NCCc2cn3ccccc3n2)s1	1	0.7	26	3	-3	2
CCCSc1nsc(NC(=O)C(c2ccccc2)c2ccccc2)n1	0.3	0.8	20	-2	3	73*
CCCCN1C(=O)c2ccc(C(=O)NC3=NCCS3)cc2C1=O	0.3	0.6	43	17	-14	72*
CC(=O)Nc1ccc(S(=O)(=O)N(c2cccnc2)S(=O)(=O)c2ccc(NC(C)=O)cc2)cc1	.	.	.	-6	8	.
SMILES	CYP2C9 activ	CYP2C19 activ	CYP2C19 inh	sEH inhibitor	sEH act	CYP2C9 inh
CCC1(C)Cc2c(sc3nc(SC)n(Cc4ccccc4)c(=O)c23)CO1 (stereo unspecified)	0.1	0.7	35	12	-9	90*
CSc1ccc(Cl)c(C(=O)OCC(=O)NCC(C)C)c1	0.8	0.3	66*	-20	19	23
Cc1cc(NC(=O)c2ccc(COc3ccc(Cl)c(C)c3)o2)no1	0.8	0.7	30	10	-8	18
OC12CCCCC1C(c1ccc3c(c1)OCO3)N(Cc1ccccc1F)CC2 (stereo unspecified)	0.1	0	98*	7	-7	95*
CCOC(=O)c1c(C)[nH]c(C(=O)Cn2nnc(-c3ccccc3Cl)n2)c1C	0.2	0.8	19	.	.	82*
COc1ccc(NC(=O)Cn2nc(Cc3cccnc3)c3ccccc3c2=O)cc1OC	0.8	1	4	12	-11	18
CCn1c(COc2ccccc2)nnc1SCc1ccc(C#N)cc1	0.8	0.8	22	15	-13	17
CCN(CC)S(=O)(=O)c1cccc(NC(=O)COC(=O)c2ccc(Br)o2)c1	0.3	0.6	42	-4	2	65*
CCOC1(C(F)(F)F)NC(=O)N(Cc2ccc(OC)cc2)C1=O (stereo unspecified)	0.9	0.6	38	-3	5	14
COc1ccc(-n2cnnc2SCC(=O)N(C)C2CCS(=O)(=O)C2)cc1 (stereo unspecified)	1.1	1.1	-6	-20	21	-12
Cc1cccc(N2C(=S)N=C(Nc3c(C)cccc3C)C23CCOC(C)(C)C3)c1 (stereo unspecified)	1.1	1.1	-14	11	-8	-14
Cc1c(/C=N/NC(=O)c2ccc3c(c2)OCO3)cnn1C	1	1.1	-7	14	-12	1
O=C(CSc1c[nH]c2ccccc12)N1CCCc2ccccc21	0.6	0.5	50	-8	7	44
O=C(Nc1ncc2c(n1)CC(c1ccco1)CC2=O)c1ccccc1 (stereo unspecified)	0.8	1	1	-3	1	15
COc1ccc(N(CC(=O)NCCSC2CCCCC2)S(C)(=O)=O)c(OC)c1	1.9	0.8	22	10	-8	-91
CCCCCCn1c(NCC)nc2c1c(=O)n(C)c(=O)n2C	2.8*	0.8	16	0	-2	-175
O=C(C[n+]1cc2ccccc2c2ccccc21)c1ccccc1	0.3	0.4	55*	7	-9	72*
COc1ccc(N2CCN(CCCNS(=O)(=O)c3ccc4c(c3)oc(=O)n4C)CC2)cc1	1	1.1	-7	7	-5	-2
CC(C)(C)N1CC(c2nc3ccccc3n2Cc2ccccc2)CC1=O (stereo unspecified)	0.2	0.5	50	2	-2	79*
COc1ccc2c(c1)CCc1c(C(=O)NC3CCCCC3)noc1-2	1	1	-1	.	.	-3
C=CCn1c(NC(=O)c2ccc(Br)o2)c(C(=O)OCC)sc1=S	0.1	0.7	25	4	-4	88*
